Measured values as given in PMC12136788.
Positions count from the first letter of the chain named. The full ranking holds about 24,000 sequences; the median of “enrichment r” is about 0.99, and the highest 2% start at about 3.7. Only a selection was taken, and the highest values are over-represented in it overall.

T1: UNK ZnF1-3 (human, UniProt Q9C0B0 31-174)
T1 sequence: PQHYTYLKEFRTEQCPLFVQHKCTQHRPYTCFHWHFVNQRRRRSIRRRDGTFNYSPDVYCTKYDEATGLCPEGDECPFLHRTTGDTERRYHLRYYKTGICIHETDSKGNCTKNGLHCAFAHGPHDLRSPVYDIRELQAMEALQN

B1: chr17:56552419:56552420:-_ENSMUSG00000013236_ENSMUST00000086828|mus_mus|mus_mus_mus_hu_False|48_48 (ssRNA)
RNA: GGGAGUUCUACAGUCCGACGAUCAAAAAAUACACUAUUUAAAAAAAAUGAAAUGUCACGGGAUACAGUUACACUGAGAGUUUUAAAAAAAAAUAAGAUUCUGGUCCCAGCCCAGUGUCCCCAGGCUGCAGAGCGGGGAGGAGCCAACAGAGGAUUGAGCAUCA
B2: 35626089_35772405_348_CDS_ENSG00000108100_ENST00000265375|human|control|control (ssRNA)
RNA: GGGAGUUCUACAGUCCGACGAUCGUCCGUCUGAGAUUUACUGAGGAAUAUUGUGCUGGCCCGAGGAUGAUCUGAAGGAUUGAAUUCCAUGUUCAAAUCGUCUAUGUUCUCCCGGUCGCUGAUGUGCUGCAGGUUGCAGCCCGUCAACAGAGGAUUGAGCAUCA
B3: chr2:216981417:216981418:+_ENSG00000079246_ENST00000392132|hu_hu|hu_hu_hu_mus_True|18_98 (ssRNA)
RNA: GGGAGUUCUACAGUCCGACGAUCCUGAUACUGGUCCCCACCAGAAAGGGCAUUAUCAGUGCCAUCUGUGCCAUAGAGGACUAACGCAAUCUCAUCUUUGCUCUCCGAAAAUACCUGUCGCUGUACAAACAUAGUCAUCACUUUCAACAGAGGAUUGAGCAUCA
B4: chr11:48616917:48616918:+_ENSMUSG00000020372_ENSMUST00000020640|mus_mus|FALSE|FALSE (ssRNA)
RNA: GGGAGUUCUACAGUCCGACGAUCGACGAUGAUAGGGUUGCUGCUGUUCGGGGAGAAGCGGACACAAGACACCCAUUCUGAAUGACUCUCAUCCUGGACCGUGUACUUGCAGACACCCAGAGUAUUCCAUAACUUUAUGGUCUUCAACAGAGGAUUGAGCAUCA
B5: chr15:81680702:81680703:-_ENSMUSG00000048546_ENSMUST00000050467|mus_mus|motif|central (ssRNA)
RNA: GGGAGUUCUACAGUCCGACGAUCGAGAGAGAGUUGAGGCUAGGGCCAGACUUAUUUGGGUGGCAGGCCCUGAGAAGACAGCGGGGUUGGGGGUUGUGGACACGGGGGUGGAGGGUGGGGGGGUGUCAGCCUCUCCCUGUUUCACAACAGAGGAUUGAGCAUCA
B6: chr22:32879901:32879902:+_ENSG00000100225_ENST00000397426|hu_mus|hu_hu_hu_mus_False|78_78 (ssRNA)
RNA: GGGAGUUCUACAGUCCGACGAUCCUCUUCCAUACUCAUGGCAUCCUGAAUUGACUCAGCUUCAAAAUUUUGACUAGGCCCUUCCAUACUGUCAUCAGUCCAGGCAUCAAAUGGGGUGGCCUGUCCUUGGGAUGAAUCAGUCCCCAACAGAGGAUUGAGCAUCA
B7: chr7:143080189:143080190:+_ENSG00000159840_ENST00000392910|hu_hu|FALSE|FALSE (ssRNA)
RNA: GGGAGUUCUACAGUCCGACGAUCUGGGGCUCCAGGACUGAACUUGGAAGCCACAGGAGUAAACUUAGGAGUCACUGGAGAAAACUUAGGGGCUGGAGCCGGAGAUGAGGCUGGGGGCCCUCGGGGCUGGGUGUUAGCCAAAGACAACAGAGGAUUGAGCAUCA
B8: chr14:67424093:67424094:-_ENSMUSG00000022048_ENSMUST00000022629|mus_hu|FALSE|FALSE (ssRNA)
RNA: GGGAGUUCUACAGUCCGACGAUCGAGAGACGGGGUGUGGGGCCCCAAGGGGGACCCCAUGAACUGGCUGCUCCACAGUAACUAUCACAGGCUCUUAAAAAAAAAAACAAAAAAAAAAAAAGGAAGGAAGAAAGAAGUCUCAGACAACAGAGGAUUGAGCAUCA
B9: chr14:67424093:67424094:-_ENSMUSG00000022048_ENSMUST00000022629|mus_hu|motif|central (ssRNA)
RNA: B8 RNA with U82G, A83G
B10: 23240013_23240133_1240_CDS_ENSG00000136243_ENST00000258742|human|control|control (ssRNA)
RNA: GGGAGUUCUACAGUCCGACGAUCACUACCAAAACCAGCCACAGAACUGCCACCUCCAAAGGCUGGGGCCACUGGAGCUCUGACAGGACCUGUUGCCAAGGAAGCUGGAAGUCCUGAAAAUCCAGGUGAUCCAAAACUGGAAGCCAACAGAGGAUUGAGCAUCA
B11: chr14:66974463:66974464:+_ENSMUSG00000022044_ENSMUST00000074523|mus_hu|mus_mus_mus_hu_False|88_88 (ssRNA)
RNA: GGGAGUUCUACAGUCCGACGAUCUUGUAGGACGACUUAUUCAGGGGAUCAGACAAGAAGCAGGAGCAGAACAAGGACACCAGCGGGAGCUCCUUCAUCUUCUCUUUGUAGGCAGCAAGGGUCAUGUUUCUGGGAUCUGGUGGCCAACAGAGGAUUGAGCAUCA
B12: chrX:71549400:71549401:+_ENSMUSG00000019087_ENSMUST00000019231|mus_hu|mus_mus_mus_hu_False|28_68 (ssRNA)
RNA: GGGAGUUCUACAGUCCGACGAUCGCAGUAGGAAGAGGGAAGCUCUUCAGUCCAGUGCGCUGCAGGGAGAAACAUGAACAACACGGACACCGUCCCACCCUCAACCCUCUCAGGUGUACAGGGUCACACAAUCUGGGUCAAAGACAACAGAGGAUUGAGCAUCA
B13: chr8:73282188:73282189:+_ENSMUSG00000031840_ENSMUST00000034301|mus_hu|FALSE|FALSE (ssRNA)
RNA: GGGAGUUCUACAGUCCGACGAUCUAGGGUGUCAUCUGGCCCCUCUUCACAACUGACAACUGUGGAUGGGGGUGAAUUUUAAAAAAAGGCGGGGGGGGGGGGUUCAGGAGGGUGAGCGGUGAGUUCACGGGGCCACGAGACACCCAACAGAGGAUUGAGCAUCA
B14: chr6:43255143:43255144:+_ENSG00000146216_ENST00000259750|hu_mus|FALSE|FALSE (ssRNA)
RNA: GGGAGUUCUACAGUCCGACGAUCUCCUAGGCCUCCCCUUCUUUCAAUCUCCAAACCUGGGUGUUGUUGGUCCUACGGCAGAAGGGAGACUGAGGGGGGCACCUACACUCACAGUUAGGUUGGUGGCAAGGGGCAGGCCCAGGGCAACAGAGGAUUGAGCAUCA
B15: 34053828_34053948_230_3pUTR_ENSMUSG00000051390_ENSMUST00000053429|mouse|control|control (ssRNA)
RNA: GGGAGUUCUACAGUCCGACGAUCUGGUCACCUCAGGGAAGGACACGUGUACCACUGCAGCUGCCGGCAGAGGCAGUGGCGGUGGAGCCAGUGACAGAGGCAGUGGGAGUGUGGCCCCACUGGGUGACAGAGCAGACGGCUCCACAACAGAGGAUUGAGCAUCA
B16: 157127611_157127731_2631_3pUTR_ENSMUSG00000026469_ENSMUST00000027741|mouse|control|control (ssRNA)
RNA: GGGAGUUCUACAGUCCGACGAUCAUUAAAAGUAGCUUUGUGGAGGAGGUGCUGCUCCAAGCUGCACUUUCCCUGCAAGUGCUGCCAGUGUCUCUGCACUGGCUAUGAAGGAAGGGAAAAACUCUCCAUAGAAACUGACAGAAACAACAGAGGAUUGAGCAUCA

These binders were tested against T1, UNK ZnF1-3 (assay: nsRBNS (natural sequence RNA bind-n-seq); RBNS binding buffer (assumed for nsRBNS): 25 mM Tris pH 7.5, 150 mM KCl, 3 mM MgCl2, 0.01% Triton X-100, 500 ug/ml BSA, 20 U/ml SUPERase-In, 4 C; UNK is unkempt and MSI1 is Musashi-1; names of the RNAs are library labels; protein concentration not given here; high values mean tight binding).
B1 showed a binding signal of 7.18 enrichment R.
For B2, the binding signal was 0.777 enrichment R.
For B3, the binding signal was 1.16 enrichment R.
For B4, the binding signal was 0.907 enrichment R.
For B5, the binding signal was 4.46 enrichment R.
B6 was tested, and the binding signal was 1.23 enrichment R.
In the case of B7, the binding signal is reported as 1.45 enrichment R.
B8 showed a binding signal of 20.5 enrichment R.
Binder B9 has a binding signal of 7.78 enrichment R.
For B10, the binding signal was 1.23 enrichment R.
Work on B11 yielded a binding signal of 2 enrichment R.
Work on B12 yielded a binding signal of 1.64 enrichment R.
B13 showed a binding signal of 4.04 enrichment R.
B14 showed a binding signal of 0.766 enrichment R.
In the case of B15, the binding signal is reported as 0.895 enrichment R.
Binder B16 has a binding signal of 0.603 enrichment R.
